{"source": "PubChem BioAssay AID687028", "about": "(Broad Institute, 2013)", "note": "In all, about 1,400 compounds went through this assay and about 55 (4%) were called active. These entries were drawn from the full list. Measured potencies and affinities stand elsewhere. A number with no mark means an inactive call. The rule behind the calls is not given here."}
{"assay": "viability loss in A549 cells – cell-based, plate reader, cherry-pick samples, cytotoxicity control, dose response (AID 687028);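 note: cells incubated with compound for three days before reading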", "conditions": "series mostly up to 19.5 µM; activity change, negative = toxicity: at the top concentration"}
{"smiles": "COc1ccc(-c2cnc3c(NC(C)=O)cc(-c4ccccc4OC)cn23)cc1OC", "activity change, negative = toxicity": "-5.73%"}
{"smiles": "O=C(OCc1ccccc1)N1CCC2CC1c1ccc(-c3ccc4c(c3)OCO4)cc12", "note": "(stereo not drawn)", "activity change, negative = toxicity": "-3.39%"}
{"smiles": "Cc1cc(F)ccc1S(=O)(=O)Nc1ncnc2scc(-c3ccc(F)cc3)c12", "activity change, negative = toxicity": "1.95%"}
{"smiles": "C[C@@H]1CN([C@@H](C)CO)C(=O)c2cc(NC(=O)Nc3ccc(C(F)(F)F)cc3)ccc2O[C@@H]1CN(C)C(=O)NC1CCCCC1", "activity change, negative = toxicity": "-5.36% [at 21 µM]"}
{"smiles": "CC1(C(=O)NCc2ccccc2)CN(S(C)(=O)=O)CC(=O)N1CCc1ccccc1F", "note": "(stereo not drawn)", "activity change, negative = toxicity": "3.86%"}
{"smiles": "COc1ccccc1S(=O)(=O)N(C)C[C@H]1Oc2cc(C#CCC(C)C)ccc2S(=O)(=O)N([C@@H](C)CO)C[C@@H]1C", "activity change, negative = toxicity": "-33%"}
{"smiles": "Cc1ccc2oc3c(c(=O)c2c1)C(c1cccc(Cl)c1)N(CCCN1CCOCC1)C3=O", "note": "(stereo not drawn)", "activity change, negative = toxicity": "-1.92%"}
{"smiles": "O=C(c1ccc2c(c1)OCO2)N1CCC(Cc2ccccc2)CC1", "activity change, negative = toxicity": "7.07%"}
{"smiles": "O=C(NCc1ccccn1)C(=O)NCC1OCCN1S(=O)(=O)c1ccc(Br)cc1", "note": "(stereo not drawn)", "activity change, negative = toxicity": "8.48%"}
{"smiles": "CC1(NC(=O)c2cc(Cl)nc3ccccc23)CCS(=O)(=O)C1", "note": "(stereo not drawn)", "activity change, negative = toxicity": "-2.91%"}
{"smiles": "COc1ccc(Cl)cc1N1C(=O)CC(N2CCN(S(=O)(=O)c3ccccc3F)CC2)C1=O", "note": "(stereo not drawn)", "activity change, negative = toxicity": "1.09%"}
{"smiles": "CN(C)c1ccc(-c2cc3ccccc3c(=O)o2)cc1", "activity change, negative = toxicity": "1.1%"}
{"smiles": "Cc1ccc(C)c(C(Nc2ccccc2)c2ccc3ccc(C)nc3c2O)c1", "note": "(stereo not drawn)", "activity change, negative = toxicity": "-0.272%"}
{"smiles": "CCOC(=O)Cc1sc(N)nc1C", "activity change, negative = toxicity": "0.064%"}
{"smiles": "O=C(Nc1cccc(Cl)c1)c1ccccc1", "activity change, negative = toxicity": "-3.71%"}
{"smiles": "CCCCCNC(=O)c1[nH]c(C(F)(F)F)nc1-c1ccccc1", "activity change, negative = toxicity": "6.01%"}
{"smiles": "COC(=O)c1ccc2nc(C3CCCCC3)c(Cc3ccccc3OC)n2c1", "activity change, negative = toxicity": "-1.25%"}
{"smiles": "CCCCNC(=O)c1ccc(NS(=O)(=O)c2ccc3[nH]c(=O)[nH]c3c2)cc1", "activity change, negative = toxicity": "0.722%"}
{"smiles": "COc1cc(NC(C)=O)c2ncccc2c1Br", "activity change, negative = toxicity": "3.43%"}
{"smiles": "CC(=O)Nc1cccc2ncccc12", "activity change, negative = toxicity": "-0.652%"}
{"smiles": "CCOc1cc(CNCCN2CCOCC2)ccc1OCc1ccccc1Cl", "activity change, negative = toxicity": "-1.76%"}
{"smiles": "CC1=NCCN1CCNC(=O)Nc1ccc(C(C)(C)C)cc1", "activity change, negative = toxicity": "3.62%"}
{"smiles": "C[C@H](CO)N1C[C@H](C)[C@H](CN(C)C)Oc2ncc(C#CC3CC3)cc2C1=O", "activity change, negative = toxicity": "1.84%"}
{"smiles": "C/C=C/c1ccc([C@H]2[C@@H](CO)N3CCCCN(S(=O)(=O)c4ccccc4)C[C@@H]23)cc1", "activity change, negative = toxicity": "1.81%"}
{"smiles": "C[C@H](CO)N1C[C@H](C)[C@H](CN(C)C(=O)c2ccccc2)Oc2cc(C3=CCCCC3)ccc2S1(=O)=O", "activity change, negative = toxicity": "-2.34%"}
{"smiles": "Cc1ccc(S(=O)(=O)N(C)C[C@H]2Oc3ccc(NS(=O)(=O)c4ccc(F)cc4)cc3C(=O)N([C@H](C)CO)C[C@@H]2C)cc1", "activity change, negative = toxicity": "-2.45% [at 21 µM]"}
{"smiles": "Cc1cc(O)c(C(C)C)cc1NC(=O)c1ccccc1Cl", "activity change, negative = toxicity": "-1.25%"}
{"smiles": "Cc1ccc(OCCCCNC(C)c2ccccc2)c(C)c1", "note": "(stereo not drawn)", "activity change, negative = toxicity": "2.38%"}
